SMILES strings stand for the structures. Where “and” joins values, the source holds several entries; their conditions need not be identical. Identical values can stand only once. This is part of a sample that, as a whole, favours compounds with a hit. Of some 83,000 tested, about 20% had one in any assay.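 Results are percent growth after 48 hours of single-concentration exposure. 100 means growth as in untreated cells, lower positive values show inhibition; negative values down to -100 show cell death.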 Calls of active or inactive are those of the source. The calls were made as follows: active = growth percent below 10; inactive = the rest.

Consider 26 compounds from PubChem BioAssay (NCI).

This assay relates to MDA-MB-468 breast. Description: NCI-60 one-dose screen, 48 h (100 = growth as untreated, 0 = no growth, -100 = all killed). The following applies: 10 µM unless noted.
Regarding `CNC(=O)c1cc(N2CCc3cc(NC(=O)Nc4ccc(N5CCOCC5)c(C(F)(F)F)c4)ccc32)ccn1`, the growth is 49.6% (inactive).
`CCC(=O)Oc1ccc(OCc2ccccc2)cc1`: the growth was 104% (inactive) and 118% (inactive).
To `O=C1C(=O)c2c(nc3ncccn23)-c2ccccc21` belongs -64.9% (active).
To `Cc1nc2sc(C(=O)Nc3cccc4c3OCCO4)c(N)c2cc1C(C)O` (stereo unspecified) belongs 3.42% (active).
The same measure for `CC(=O)Nc1nc(C)c(C(=O)NNS(=O)(=O)c2ccccc2)s1`: 107% (inactive).
On to `CCC1=Cc2c(OC)cccc2OC12C=Cc1c(OC)cccc1O2` (stereo unspecified), for which the growth is 54% (inactive).
For `N#Cc1ccc(NC(=O)c2ccc3cccnc3c2O)cc1`, the growth is 1.27% (active).
To `NC[C@@](O)(c1ccc(Cl)cc1)c1ccc(-c2cn[nH]c2)cc1` belongs -40.9% (active); to `CN(C)c1ccc(Cc2cc(-c3ccccc3)nn(C/C(=N/O)c3ccccc3)c2=O)cc1`, 57.1% (inactive); to `S=C(NCc1ccc2c(c1)OCO2)N1CCN(c2ncnc3c2oc2ccccc23)CC1`, -11% (active).
To `CCCCCc1ccc(S(=O)(=O)Nc2cccc(-c3csc(NC(=O)CN4CCN(C)CC4)n3)c2)cc1` belongs 89.5% (inactive).
The same measure for `Cc1ccc2c(c1)c(Sc1ccc(C(=O)NO)cc1)c1n2CN(C)CC1`: -19.3% (active).
Consider `CCc1ccc(OCc2ccccc2C(=O)Nc2ccc3nc(C)cc(N)c3c2)cc1`, for which the growth is -58.4% (active).
To `O=S1(=O)NCCCN1CCNc1nccc(-c2c(-c3cccc(O)c3)nc3sccn23)n1` belongs 78.8% (inactive); to `Nc1ccc(Nc2nccc(-c3ccc4ccccc4c3)n2)cc1`, -10.6% (active); to `COc1ccc(NC(=O)c2ccoc2COc2ccccc2)cc1`, 116% (inactive).
The same measure for `CS(=O)(=O)Nc1cc(-c2ccc3ncc(C#N)c(Nc4cccc(Cl)c4F)c3c2)cnc1Cl`: -45.3% (active); for `O=C1CCCN1C1CCN(Cc2cc3ccccc3[nH]c2=O)c2ccccc21` (stereo unspecified): 83.5% (inactive).
The same measure for `COc1ccc2c(c1)c(-c1nc(-c3c[nH]c4ncccc34)cs1)cn2CCO`: 1.57% (active); for `CC1(C)N=C(N)N=C(N)N1c1cccc(CN)c1`: 84.8% (inactive).
Turning to `COc1ccc(OC)c(C2C(C#N)=C(N)Oc3cc(O)ccc32)c1` (stereo unspecified), the growth was 81.1% (inactive).
The same measure for `Cc1ccc2c(n1)C(=O)C(Br)=C(CC(C)C)C2=O`: 91.1% (inactive).
To `CCCCn1c(=O)c(-c2cc(-c3ccc(Cl)cc3)nc(-c3ccc(Cl)cc3)c2)cc2ccc(Cl)cc21` belongs 95% (inactive); to `Cc1cc(C)c2sc(=O)n(Cc3nnc(SCCC(=O)O)o3)c2n1`, 110% (inactive); to `COc1cc(/C=C/c2cc(/C=C/c3ccc(O)c(OC)c3)n(-c3c(Cl)cccc3Cl)c(=O)n2)ccc1O`, 29.6% (inactive).
As to `CCN(CC)CC#CCOC(=O)[C@]1(C)CCC[C@]2(C)c3ccc(C(C)C)cc3CC[C@@H]12`, the growth was 65.3% (inactive).
